# This is a sample that favours compounds with a hit; in the whole collection about 3.1% have one here.
# TRAIL sens C8: viability loss with TRAIL in NB7+C8 cells, primary screen, TRAIL sensitizer project, cell-based, ATPlite luminescence; inhibition (viability loss, TRAIL sensitization), % at 10 µM; 360,000 tested, 1% active; AID 624354, 2012;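 active = compounds causing at least 50% loss of cell viability in the single-dose screen, relative to plate controls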
# KKLEB cytotox: cytotoxicity in KKLEB CF airway cells, primary screen, cytotoxicity control for CF NF-kB inhibitor project, cell-based, uHTS, fluorescence assay plates; 360,000 tested, 0.36% active; activity change (cytotoxicity), % at 5 µM; KKLEB CF airway cells viability, ATPlite luminescence, overnight; active compounds read low; cells stimulated with P. aeruginosa culture filtrate;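 active = corrected activity change at or below -50% at 5 µM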
# PPC-1+TRAIL kill: compounds killing PPC-1 cancer cells with TRAIL present, primary screen, TRAIL potentiator project, ATPLite luminescence, uHTS; cell killing (% activity), % at 4 µM or 5 µM; 220,000 tested, 0.41% active; PPC-1 cells + TRAIL, ATPLite viability luminescence;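 active = cell killing above 50% in the first pass at 4 µM, then a duplicate retest at 5 µM averaging 50% or more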;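 note: plate controls were cells with TRAIL plus DMSO for no effect and medium-only wells lacking cells for full effect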
# HIF-2a inh: HIF-2a reporter inhibitors, primary screen, luminescence, 786-0 RCC cells | AID 624352, 2012 | inhibition, % at 18.8 µM | 786-0 RCC cells HIF-2a reporter, luciferase luminescence, overnight | 360,000 tested, 0.72% active;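 active = inhibition of the luminescence signal of 40% or more relative to plate controls, in a single-dose primary screen at 18.75 µM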
# Peg3 promoter: Peg3 promoter-driven luciferase inhibitors, primary screen, cell-based, HeLa, luciferase luminescence | HeLa PEG-Prom luciferase reporter, overnight | inhibition, % at 20 µM | 360,000 tested, 1.7% active | AID 588405, 2011;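 active = inhibition of at least 50% at 20 µM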
# CF NFkB inh: inhibitors of PAF-induced NF-kB signaling, primary screen, cell-based, GFP fluorescence, uHTS; 360,000 tested, 0.86% active; KKLEB NF-kB-GFP reporter, GFP fluorescence overnight; inhibition, % at 5 µM;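 active = at least 50% inhibition at 5 µM, scaled per plate between neutral and stimulator controls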;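 note: PAF is a Pseudomonas aeruginosa culture filtrate used as stimulus; plate controls were PAF-stimulated DMSO wells for no effect and unstimulated DMSO wells for full effect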
# An asterisk follows results filed as active; / = not tested or not shown.
SMILES,TRAIL sens C8,KKLEB cytotox,PPC-1+TRAIL kill,HIF-2a inh,Peg3 promoter,CF NFkB inh
CCn1c(SCC(=O)Nc2oc(C)c3c(C)n[nH]c(=O)c23)nnc1-c1ccco1,-15.8,-9.5,/,-3.7,8.1,2.6
Cc1cccc(-c2cc3c(N=O)c4ccccc4c-3n[nH]2)c1,48.7,4.1,40.9,-157.0,-114.1,-25.4
Cc1nc2c(OCc3ccc(C(F)(F)F)cc3)cccn2c1N(C)Cc1cccs1,29.1,-3.0,/,-125.9,29.2,-2.4
Cc1ccc(Cl)c(OCCN2CCc3ccccc3C2)c1,-13.6,-5.2,/,-15.2,15.3,2.7
COc1ccc(-c2cnc3c(NC=O)cc(-c4ccc(F)cc4)cn23)cc1OC,16.3,-52.2*,/,22.0,7.0,65.8*
O=C(Nc1ccc(C(=O)O)cc1)/C(=C\C=C\c1ccccc1)NC(=O)c1ccccc1Br,50.0*,-1.8,/,-106.3,-63.9,-14.9
O=C(/C=C\Nc1ccc(Br)cc1)c1cccnc1,65.9*,-31.7,47.2,-115.1,-117.1,-17.2
O=C(OCc1ccccc1)N(CCCCN(CCCNCc1ccccc1)C(=O)OCc1ccccc1)CCCNCc1ccccc1,95.9*,-90.3*,/,89.1*,108.1*,68.5*
O=C(Nc1ccccc1)c1cn2ccccc2n1,58.4*,-7.7,48.4,-11.1,-36.3,-3.5
O=C(CCCCCNc1nc(=S)[nH]c2ccccc12)NCCc1c[nH]c2ccccc12,-2.7,3.6,-1.3,19.1,51.1*,12.9
O=C(O)c1ccc(NC(=O)c2ccco2)c(NC(=O)c2ccco2)c1,0.2,7.1,/,13.1,11.9,-14.6
COc1cccc(/C=C2\CCc3ccccc3C2=O)c1,82.4*,-39.2,-6.3,-257.2,-174.6,5.1
CCn1nnc2cc(C(=O)Nc3cc(OC)cc(OC)c3)ccc21,-6.8,6.1,/,-118.4,-98.1,-4.2
COc1cc(/C=N/NC(=O)c2cccc(S(=O)(=O)N3CCCC3)c2)cc(OC)c1O,-7.1,-18.4,/,13.4,0.9,24.0
CCCCn1c(N)c(N(CCOC)C(=O)c2cccc(-n3cnnn3)c2)c(=O)[nH]c1=O,4.6,-1.8,/,5.8,6.1,9.7
COc1ccc(C[C@H]2CN3C(=NC[C@@H]3Cc3ccccc3)N2CCNC(=O)c2ccc(C)c(Br)c2)cc1,37.5,-33.2,11.1,2.1,97.1*,26.8
Cn1c(=O)c([N+](=O)[O-])c(NC2CCS(=O)(=O)C2)c2ccccc21 (stereo not drawn),2.5,2.6,9.2,10.1,11.1,4.2
COc1ccc(S(=O)(=O)N2c3ccccc3OCC2C)cc1 (stereo not drawn),-27.6,-8.2,-19.5,28.8,16.4,17.7
COc1ccccc1C(=O)Nc1c[nH]c(=O)[nH]c1=O,-10.2,14.2,/,1.7,64.5*,-19.9
CC(=O)c1ccc(N2CCN(c3ccc(S(=O)(=O)NCCCN(C)C)cc3[N+](=O)[O-])CC2)cc1,24.6,-4.1,26.6,-5.5,79.4*,8.0
CC1(C(=O)NS(=O)(=O)c2ccc(F)cc2F)CCN1C(=O)c1cccc(F)c1 (stereo not drawn),-12.1,-2.4,/,7.5,-8.6,-16.4
Cc1ccoc1C(=O)Nc1ccc2ccccc2c1,53.5*,-21.7,/,-94.2,-106.0,2.0

# Screens (PubChem)
